Assay [1] is described as follows: Cell Viability - LYMP2-010 (AID 981). Further: nearly all actives have a fitted effect of over 55% in size. Further: potency means the concentration at half of the fitted maximal effect. As to conditions: LYMP2-010 lymphoblastoid cell viability, qHTS; series mostly up to 92.2 µM. The gist of the method: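 Luminescent ATP signal (CellTiter-Glo) served as the viability read-out. Cells of the human lymphoblastoid line were treated with compound over a concentration range for 24 hours at 37 C, and AC50 values came from Hill-equation modeling.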
On the technique in general: qHTS replaces the single test concentration by a dilution series.

The nature of assay [2]: Cell Viability - LYMP2-012 (AID 982).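 Further: cellular ATP by luciferase luminescence where a drop means cytotoxicity; cells exposed to compound for one day before reading; nearly all actives have a fitted effect of over 55% in size.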 As to conditions: LYMP2-012 lymphoblastoid cell viability qHTS; series mostly up to 92.2 µM.
Assay [3] in a line: Cell Viability - LYMP2-014 (AID 983).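 Further: cells exposed to compound for 24 h at 37 °C; nearly all actives have a fitted effect of over 50% in size.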 Particulars: LYMP2-014 lymphoblastoid cells, viability qHTS; series mostly up to 92.2 µM. In short, it runs like this: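 Luminescent ATP signal (CellTiter-Glo, 30 min at room temperature) serves as the viability read-out after 24 hr compound exposure at 37 C. Cells were seeded at 2500 per well and settled 5 hr beforehand.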
Assay [4] in a line: Cell Viability - LYMP2-016 (AID 984). Further: nearly all actives have a fitted effect of over 55% in size. As to conditions: LYMP2-016 lymphoblastoid cell viability, qHTS; series mostly up to 92.2 µM. The gist of the method:
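Concentration-dependent ATP depletion measured in LYMP2-016 lymphoblastoid cells, 24 h, 37 C; luciferase-based luminescent detection; Hill-equation AC50.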

The nature of assay [5]: Cell Viability - LYMP2-018 (AID 985). Further: nearly all actives have a fitted effect of over 50% in size. As to conditions: LYMP2-018 lymphoblastoid cells, viability (qHTS); series mostly up to 92.2 µM. The gist of the method:
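Luminescent ATP signal (CellTiter-Glo, read after 30 min at room temperature) reports viable cells after 24 hr compound treatment at 37 C. Concentration-response data were fitted to the standard Hill equation for AC50.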

Assay [6] is described as follows: Cell Viability - LYMP2-026 (AID 989).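 Further: cells exposed to compound for 24 h at 37 °C; nearly all actives have a fitted effect of over 50% in size.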 As to conditions: LYMP2-026 lymphoblastoid cell viability, qHTS; series mostly up to 92.2 µM. In short, it runs like this:
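Luminescent ATP signal (CellTiter-Glo, 30 min room temperature) measures viable lymphoblastoid cells after 24 hr compound treatment at 37 C. Decreased ATP reflects acute toxicity; AC50 values come from Hill-equation modeling.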

The target of assay [7] is Alpha-galactosidase A (Homo sapiens) (UniProt P06280). Nature of the assay: Counterscreen for Glucocerebrosidase Inhibitors: qHTS Assay for Human alpha-Galactosidase at pH 4.5 (AID 992). Particulars: purified enzyme, fluorogenic substrate; series mostly up to 76.9 µM. In short, it runs like this:
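Enzyme at 2 nM final was combined with compound (0.7 nM to 77 uM) and 80 uM 4-methylumbelliferyl alpha-D-galactopyranoside in 50 mM citric acid, 0.005% Tween-20, pH 4.5. After 20 min at room temperature, fluorescence was read (Ex 365/Em 440 nm); AC50 came from Hill fits.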

Assay [8] in a line: Cell Viability - LYMP2-020 (AID 986).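 Further: cells exposed to compound for 24 h at 37 °C; nearly all actives have a fitted effect of over 55% in size.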 As to conditions: series mostly up to 92.2 µM. An excerpt: NIH Chemical Genomics Center [NCGC]
NIH Molecular Libraries Screening Centers Network [MLSCN]
National Institutes of Environmental Health Sciences [NIEHS]
National Toxicology Program [NTP]
We have developed a 1536-well cell-based assay for quantitative high throughput screening (qHTS) against a number of cell lines to determine in vitro cytotoxicity of small molecules. This particular assay uses a human lymphoblastoid cell line (LYMP2-020) purchased from Coriell Institute for Medical Research.
NCGC Assay Protocol Summary:
The CellTiter-Glo luminescent cell viability assay (Promega) is a homogeneous method to measure the number of viable cells in culture. The end point readout of this assay is based on quantitation of intracellular ATP, an indicator of metabolic activity, using the luciferase reaction. […]
Using the CellTiter-Glo luminescent cell viability assay, the amount of cellular ATP was measured in the lymphoblastoid cell line with complete culture medium following compound treatment for 24 hours. […] Library compounds were measured for their ability to cause acute toxicity in the cell line, as reflected by a decrease in intracellular ATP levels, in a concentration-dependent manner. […] AC50 values were determined from concentration-response data modeled with the standard Hill equation. […]
8. Detection; Luminescence; Viewlux plate reader […]

A short description of assay [9]: Cell Viability - LYMP2-022 (AID 987). Further: nearly all actives have a fitted effect of over 55% in size. As to conditions: LYMP2-022 lymphoblastoid cell viability; series mostly up to 92.2 µM. In short, it runs like this:
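qHTS: human lymphoblastoid cells 2500/well; 5 hr 37 C; cpd added; 24 hr 37 C; CellTiter-Glo, 30 min RT; luminescence. AC50 via Hill fit; tetraoctylammonium bromide positive ctrl.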

Assay [10] can be described thus: Cell Viability - LYMP2-024 (AID 988). Further: nearly all actives have a fitted effect of over 60% in size. Particulars: LYMP2-024 lymphoblastoid cell viability; series mostly up to 92.2 µM. In short, it runs like this:
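Steps: seed 2500 cells/well, 5 hr 37 C; add compound, 24 hr 37 C; add CellTiter-Glo, 30 min room temperature; read luminescence. AC50 derived by Hill modelling of concentration-dependent ATP loss.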

Inconclusive results are not listed. Active and inactive are the calls of the source. The call rests on the fitted dose curve; in most records, active means well fitted curve in the direction sought with a large enough effect; inconclusive means small, poorly fitted or top-dose-only effect, or another doubt; inactive means no such curve, though single readings can be large; an effect the other way counts as inactive or inconclusive.

Chain of Alpha-galactosidase A (Homo sapiens) (P06280 whole entry, looked up): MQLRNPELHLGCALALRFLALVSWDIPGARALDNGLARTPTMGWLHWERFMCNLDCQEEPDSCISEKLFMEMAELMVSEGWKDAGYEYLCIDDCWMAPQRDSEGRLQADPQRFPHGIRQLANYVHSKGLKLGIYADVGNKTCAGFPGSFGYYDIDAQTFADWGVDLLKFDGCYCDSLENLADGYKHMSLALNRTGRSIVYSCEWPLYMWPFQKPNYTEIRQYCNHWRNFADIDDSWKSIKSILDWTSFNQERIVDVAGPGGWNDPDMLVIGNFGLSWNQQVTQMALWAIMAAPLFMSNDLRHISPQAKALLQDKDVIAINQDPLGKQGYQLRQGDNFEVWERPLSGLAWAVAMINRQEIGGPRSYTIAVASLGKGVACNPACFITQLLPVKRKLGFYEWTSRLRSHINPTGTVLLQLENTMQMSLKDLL

Regarding `Nc1ccccc1N`, the Potency in assay [1] is 15.8 µM (active). Also, the compound was classed as inactive in assay [2], in [3], in assay [4], in [5] and in assay [6].
Take `CC(=O)O[C@H]1C(=O)[C@@]2(C)[C@H]([C@H](OC(=O)c3ccccc3)[C@]3(O)C[C@H](OC(=O)[C@H](O)[C@@H](NC(=O)c4ccccc4)c4ccccc4)C(C)=C1C3(C)C)[C@]1(OC(C)=O)CO[C@@H]1C[C@@H]2O`: in [7], the compound was classed as inactive.
As to `CC(=O)O[C@@H]1CC(C)=C2[C@H]1[C@H](C)CC[C@H]2/C=C(\C)C(=O)O`, the Potency entry in [1] was “inactive”. The compound was called inactive in assay [2], in assay [3], in assay [4], in assay [5], in assay [8] and in assay [9]. In addition, the call in assay [10] and in assay [6] was inactive.
For the compound `Cc1ccc(N)cc1O`, the Potency result in assay [1] is “inactive”. Moreover, the call in [2], in [3], in assay [4], in assay [5], in [8] and in assay [9] was inactive. Also, the compound was called inactive in assay [10] and in [6].

For the origin of these results see PubChem BioAssay (NCATS).
